Compound activity (PubChem BioAssay)
TGFb inhibitor – TGF-b pathway inhibition | HepG2 CAGA-GFP TGF-b/SMAD3 reporter, GFP fluorescence, 18 h; TGF-beta stimulated, 500 pg/mL final | Potency, µM (doses to about 46.1 µM), usual class: inhibitors | 410,000 compounds, 1.2% hits | AID 588855; further: nearly all actives have a fitted effect of over 65% in size
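Using HEPG2 CAGA-GFP reporter cells at 1000 cells/well, we pinned test compounds, stimulated with recombinant TGF-beta (500 pg/mL final) and measured total well GFP after 18 h.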
IL1B secr inh – inflammasome signaling inhibition, IL-1 beta readout; AID 743279; activity change, % at 57.5 µM; THP-1 LPS/ATP IL-1B secretion, AlphaLISA, 16 h; active compounds read low; 360,000 compounds, 4.7% hits; in the data active means activity change below about -50%; inconclusive means mostly about -30% to -49%
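Secreted IL-1B measured by AlphaLISA bead assay after 16 h compound exposure of THP-1 cells; compounds (final up to 57.5 uM) added 1 h before LPS (250 ng/mL) and ATP (1.25 mM) stimulation; lower signal means less secretion.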
Giardia killer – kills Giardia lamblia. Giardia lamblia trophozoite viability. activity change, % at 7.66 µM, hits read low. 340,000 compounds, 0.15% hits. AID 540267; in the data active means activity change below about -80%; inconclusive means between about -30% and that limit;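 further: parasites exposed to compound for two days anaerobically before the ATP read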
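Giardia lamblia trophozoites (100 cells/well) were incubated with compounds for 48 h at 37 deg C under anaerobic conditions. Viability was read as ATP content by one-step luminescence after 15-30 min at room temperature.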
HT1080-NT tox – kills 2HG-producing HT-1080-NT fibrosarcoma cells. Potency, µM (titrated, usually from 46.1 µM), most hits filed as cytotoxic. AID 686970. HT-1080-NT fibrosarcoma viability, CellTiter-Glo ATP luminescence, 48 h. 360,000 compounds, 1.6% hits;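 further: NT is the 2HG producing partner of a matched IDH1 knockdown line; nearly all actives have a fitted effect of over 55% in size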
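Read-out is CellTiter-Glo luminescence after 10 minutes at room temperature, following 48 hours' compound treatment of HT-1080-NT cells (750 cells/well, RPMI, 5% FBS, 37 degrees C).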
HT1080 IDH1KD tx – HT-1080 IDH1 knockdown cell toxicity (counter line). HT-1080 IDH1 knockdown viability, ATP luminescence, 48 h. Potency, µM (series often up to 46.1 µM), most hits filed as cytotoxic. 360,000 compounds, 2% hits. AID 686971
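Assay cells: HT-1080 with IDH1 knockdown, 750 per well, RPMI/5% FBS. Exposure: 48 h at 37 °C following 2 h pre-incubation. Read: CellTiter-Glo luminescence; fitted concentration-response, curve class assigned.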
HepG2 tox – counter-screen for TGF-b inhibitors: cytotoxicity in HepG2 cells; HepG2 CAGA-GFP viability, ATP luminescence, 18 h; Potency, µM (titrated, usually from 46.1 µM), actives largely listed as cytotoxic; 410,000 compounds, 0.76% hits; AID 588856
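HepG2 CAGA-GFP cells (1000/well, DMEM with 1% FBS) received compound, then TGF-beta at 500 pg/mL final, and were incubated 18 hours at 37 degrees C. Viability was read by CellTiter-Glo luminescence. Media-only wells were set as complete cell-killing and DMSO as no toxicity.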
Hits are given with their value; n = inactive; u = inconclusive; x = no result given; [ ] = remark or other dose. In the library only some 6.5% were active in any assay of this set; here they are far more common. Unless noted, the call rests on the fitted dose curve; in most records, active means well fitted curve in the direction sought with a large enough effect; inconclusive means small, poorly fitted or top-dose-only effect, or another doubt; inactive means no such curve, though single readings can be large; an effect the other way counts as inactive or inconclusive.

SMILES | TGFb inhibitor | IL1B secr inh | Giardia killer | HT1080-NT tox | HT1080 IDH1KD tx | HepG2 tox
CC(=O)Nc1cccc(Oc2nc(C)cc(C)c2C#N)c1 | n | n | n | n | n | n
COc1ccc(NS(=O)(=O)c2ccc(Cl)c(N)c2)cc1Br | u | n | n | n | n | n
O=C(Nc1ccccc1)c1cccc(S(=O)(=O)N2CCCCC2)c1 | n | n | n | n | n | n
CC(C)C[C@@H](CN1CCCC1CN1C(=S)NC[C@@H]1Cc1ccccc1)N1C[C@H](Cc2ccc(O)cc2)N(CC2CCCCC2)C1=S (stereo partly specified) | x | n | x | u | u | x
CCOc1ccc(S(=O)(=O)Nc2cc(Cl)ccc2O)cc1 | u | n | n | u | 23µM | n
COc1ccccc1CNc1nc(NC(C)C)nc2ccsc12 | u | -98 | x | u | u | n
O=C(N/N=C/c1ccc(Br)cc1)c1ccc(NC(=O)c2ccccc2)cc1 | n | n | n | n | n | n
Cc1ccc(C)c(N2CCN(C(=O)c3noc4c3CCCCC4)CC2)c1 | 13µM | x | x | x | x | n
O=C(NC1CCCCC1)C(c1ccc2ncccc2c1)N(Cc1ccccc1)C(=O)c1ccc2c(c1)OCCO2 (stereo unspecified) | u | -55.4 | n | u | n[9.24 µM] | n
O=C(N/N=C\C=C\c1ccc([N+](=O)[O-])o1)c1cccs1 | u | u | n | u | 13µM | n
CCCNC(=O)C(Cc1ccccc1)NC(=O)c1ccc(-c2ccccc2)cc1 (stereo unspecified) | n | n | n | n | n | n
O=S1OC(c2ccccc2)c2cc(Cl)ccc21 (stereo unspecified) | u | -111 | u | n | n | n
CC(C)(C)c1ccc(OCCC(=O)OCC(=O)NC(=O)NC2CCCC2)cc1 | u | -86 | n | u | u | n
CCC(c1nnnn1CCOC)N1CCN(c2cccc(C(F)(F)F)c2)CC1 (stereo unspecified) | n | n | n | n | n[9.24 µM] | n
CC1CCC(C(C)C)C(OC(=O)C[n+]2cc(-c3ccc(Cl)cc3)n3c2CCC3)C1 (stereo unspecified) | 11.2µM | -86.1 | n | u | u | n
C[C@@H]1C[C@H]2[C@@H]3CCC4=CC(=O)C=C[C@]4(C)[C@@]3(Cl)[C@@H](O)C[C@]2(C)[C@@]1(OC(=O)c1ccco1)C(=O)CCl | n | -89 | n | 16µM | u | n
COC(=O)C=C1CCC2C3CCC4=CC(=O)C(Br)CC4(C)C3C(=O)CC12C (stereo unspecified) | n | -94.6 | n | n | n | n
c1csc(CNc2nc(NCC3CCCCC3)c3sccc3n2)c1 | u | u | x | u | u | n
O=C(/C=C1\NC2(CCCC2)Cc2ccccc21)N1CCOCC1 | u | n | n | u | u | n
O=C1/C(=C\c2ccccc2)CCc2c1[nH]c1ccccc21 | n | u | n | 7.3µM | 12µM | n
CCCCn1c(=N)n(CC(=O)c2ccc(Br)s2)c2ccccc21 | u | -98 | n | u | u | n
CCN(CC)c1ccc2nc3ccccc3[n+](CC)c2c1 | u | -101 | n | 26µM | 23µM | n
CCC(C)OC(=O)/C(C#N)=C/c1ccc(-c2ccc(Br)cc2)o1 (stereo unspecified) | n | x | x | x | x | n
CCNc1nc(SCC(=O)Nc2ccc(Cl)c(Cl)c2)nc(N2CCOCC2)n1 | n | -59 | n | u | u | n
C=CCn1c[n+](CC(=O)c2ccc(Br)s2)c2ccccc21 | n | -65.4 | n | n | n | n
SMILES | TGFb inhibitor | IL1B secr inh | Giardia killer | HT1080-NT tox | HT1080 IDH1KD tx | HepG2 tox
CCN(C(=O)COC(=O)/C=C/c1nc2ccccc2s1)c1c(N)n(Cc2ccccc2)c(=O)[nH]c1=O | n | -60 | n | n | n | n
COc1cc(NC(=O)CSCC(=O)N(C)C2CCCCC2)cc(OC)c1 | n | n | n | n | n | n
O=[N+]([O-])c1ccc2c(c1)C=C/C2=C\c1ccc(C=S)cc1 | n | x | x | x | x | n
COc1ccc2[nH]c3c(=O)n(Cc4ccc(C(=O)N5CCCCCC5)cc4)c(=S)[nH]c3c2c1 | n | n | n | n | n | n
Cc1c([N+](=O)[O-])cc(C(=O)Nc2ccc(Cc3ccncc3)cc2)cc1[N+](=O)[O-] | n | u | n | n | n | n
CC1(C)CC(=O)C2=C(C1)Nc1ccccc1NC2c1cc(Cl)ccc1O (stereo unspecified) | n | n | n | n | n | n
C=COC(=O)NC1CCc2cc(OC)c(OC)c(OC)c2-c2ccc(SC)c(=O)cc21 (stereo unspecified) | u | n | n | 0.184µM | u | n
O=C(NC1CCCC1)C1c2ccccc2OCC(=O)N1CCc1ccccc1 (stereo unspecified) | x | n | x | n | n | x
O=C1C2C3C=CC(C3)C2C(=O)N1/N=C/c1cn(Cc2ccc(F)cc2)c2ccccc12 (stereo unspecified) | u | n | n | n | u | 0.891µM
CC(=O)c1cc2c(cc1NC(=O)Cn1cnc3ccccc3c1=O)OCO2 | n | n | n | n | n | n
Cc1[nH]nc2nc(SCC(=O)NC3CCCCC3)n(-c3ccc(Br)cc3)c(=N)c12 | n | n | n | n | u | n
Cc1cc(C)c2c(N)c3cccc(C)c3nc2n1 | u | -99 | n | 10µM | 9.2µM | n
CC(C)N(Cc1ccccc1)C(=O)CN1C(=O)COc2ccc(S(=O)(=O)NC3CCCC3)cc21 | n | u | n | n | n | n
COc1ccc2nc(N=Nc3ccc(N(C)C)cc3)sc2c1 | n | n | -82 | n | n | n
Cc1cc(NC(=O)c2cccs2)n(-c2nc3ccccc3[nH]2)n1 | u | n | n | u | u | n
CCN(CC)CCCN(C(=O)c1cccs1)c1nc(-c2ccc(OC)cc2)cs1 | n | u | n | u | u | n
COCCSc1nnc(NC(=O)CCS(=O)(=O)c2ccccc2)s1 | u | -103 | n | u | 23µM | n
CON(C)C(=O)CCN(C(=O)OC(C)(C)C)c1ccccc1 | n | n | n | n | n | 0.56µM
COCc1c(Br)c(C)nc(OCC(=O)N/N=C/c2ccco2)c1C#N | n | n | n | n | n | n
COc1cccc(C(=O)Nc2sc3c(c2C#N)CCN(C(C)=O)C3)c1 | u | n | n | 2.6µM | 2.9µM | n
CC(=O)N1N=C2c3ccccc3CCC2C1c1ccc(F)cc1 (stereo unspecified) | u | x | n | u | 21µM | n
O=C(O)CCSc1nnc(CNc2ccc(Cl)cc2)n1Cc1ccccc1 | n | n | n | n | n | n
O=C(/C=C\c1ccccc1[N+](=O)[O-])Nc1ccccc1 | n | n | n | n | n | n
N=c1n(Cc2ccccc2)c2ccccc2n1CC(O)COc1ccc(Cl)cc1Cl (stereo unspecified) | u | -103 | n | 29µM | 12µM | 11µM
OC[C@@H]1CN(Cc2cccc(C(F)(F)F)c2)C[C@H](n2cnc3c(NCc4ccc(F)cc4)ncnc32)O1 | u | n | x | u | 21µM | n
